Sfp inh – inhibitors of Bacillus subtilis Sfp phosphopantetheinyl transferase | Q9F4F7 | AID 1490 | hit rate 3.5% among 310,000 | Potency, µM, without a hit: largest response in the series, negative = inhibition, hits mostly inhibitors | Biochemical Sfp PPTase activity, qHTS;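 also: the enzyme is Sfp with the accession as filed and its product quenches rhodamine fluorescence; potency is read from the fitted curve at half-maximal effect; 0% = enzyme reaction without inhibitor and -100% = no enzyme wells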
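After 15 min at room temperature with compound, 15 nM Sfp received 5 uM rhodamine-CoA plus 12.5 uM BHQ-2-ybbR (50 mM Hepes pH 7.6, 10 mM MgCl2). Rate came from the fluorescence difference over 30 min, ex 525/em 598 nm.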
Tau fibril FP – inhibitors of human tau fibril formation; P10636; K18 P301L tau heparin fibrillization, Alexa594 FP, 6 h; Potency, µM (titrated, usually from 57.7 µM), without a hit: at the top dose activity, negative = inhibition, usual class: inhibitors; hit rate 0.39% among 280,000; also: potency is read from the fitted curve at half-maximal effect; nearly all actives have a fitted effect of over 55% in size
Target sequence (P10636 561-689 P618L limits assumed): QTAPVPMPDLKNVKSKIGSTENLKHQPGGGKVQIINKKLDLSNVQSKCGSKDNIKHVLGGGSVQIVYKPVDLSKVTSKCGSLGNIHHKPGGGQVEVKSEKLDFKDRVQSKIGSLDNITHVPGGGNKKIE
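K18 P301L tau (15 uM unlabeled/0.24 uM Alexa 594-labeled, final) + compound + heparin 20 uM final; 100 mM NaOAc pH 7; 6 hr 37 C; ThT 30 uM final added, 1 hr RT; FP ex 555/em 632 nm.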
G9a inh – blocks human histone lysine methyltransferase G9a; AID 504332; Potency, µM (top dose mostly 102 µM), for the others: top-dose activity, negative = inhibition, actives largely listed as inhibitors; Q96KQ7; G9a H3K9 monomethylation, AlphaScreen, 2 h; hit rate 8.8% among 350,000; also: potency is read from the fitted curve at half-maximal effect; nearly all actives have a fitted effect of over 75% in size
Target sequence (Q96KQ7 913-1193 limits assumed): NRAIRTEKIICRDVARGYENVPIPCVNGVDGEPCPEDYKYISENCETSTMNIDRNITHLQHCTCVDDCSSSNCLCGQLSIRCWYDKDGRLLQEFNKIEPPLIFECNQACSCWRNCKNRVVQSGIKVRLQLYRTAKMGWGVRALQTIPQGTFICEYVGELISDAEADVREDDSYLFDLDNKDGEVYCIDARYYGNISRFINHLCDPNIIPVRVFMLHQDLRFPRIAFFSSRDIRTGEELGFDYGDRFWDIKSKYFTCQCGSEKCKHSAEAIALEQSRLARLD
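G9a (20 nM) was preincubated 15 min with compound, then reacted 2 h at room temperature with 500 nM biotin-H3K9 peptide and 20 µM SAM. Monomethyl-H3K9 detected by AlphaScreen using anti-H3K9me1 antibody.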
Tau fluor counter – counter-screen for tau fibril formation inhibitors; Potency, µM (series often up to 57.7 µM), for the others: at the top dose activity change, negative = decrease; tau K18 P301L Alexa594 fluorescence, heparin fibrillization; hit rate 0.93% among 280,000; also: potency is read from the fitted curve at half-maximal effect; nearly all actives have a fitted effect of over 55% in size
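Human tau K18 P301L (15 uM unlabeled, 0.24 uM Alexa 594-labeled) in 100 mM sodium acetate pH 7 with 20 uM heparin, 6 hr at 37 C. ThT 30 uM added, 1 hr ambient; Alexa 594 FP and total fluorescence read at 555/632 nm.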
Tau ThT inhib – tau fibrillization inhibition (ThT binding); P10636; recombinant tau K18 P301L, heparin-induced fibrillization, ThT fluorescence; Potency, µM (doses to about 57.4 µM), inactives show top-dose activity, negative = inhibition, actives largely listed as inhibitors; hit rate 2.1% among 270,000; AID 1460; also: potency is read from the fitted curve at half-maximal effect; nearly all actives have a fitted effect of over 55% in size
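Fibril formation assay: tau K18 P301L at 15 uM with trace Alexa 594 label, heparin inducer 20 uM, pH 7 sodium acetate buffer, 37 C for 6 hr; endpoint ThT signal.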
Coupling enz – coupling enzyme interference in Giardia aldolase counter-screen | activity change, negative = inhibition, % at 58.2 µM, hits read low | coupling enzyme system counterscreen, AmpLite Red fluorescence | hit rate 0.67% among 290,000; in the data active = activity change below about -30%
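Counterscreen of the coupled detection system alone, without aldolase: glyceraldehyde-3-phosphate coupling enzymes plus AmpLite Red readout. Compounds at 57.5 uM final, 10 min RT preincubation, 20 min RT reaction, fluorescence 525/598 nm.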
Numbers without * were called inactive; ? = inconclusive; . = not tested or not shown; ! = repeats disagree; [ ] = another dose, or the depositor's remark. This is a sample that favours compounds with a hit; in the whole collection about 11% have one here. Unless noted, calls follow the shape of the dose curve; as a rule, active = well fitted curve in the direction sought with a large enough effect; inconclusive = small, poorly fitted or top-dose-only effect, or another doubt; inactive = no such curve, though single readings can be large; an effect the other way counts as inactive or inconclusive. Unless noted, % is scaled to controls: 0 for no effect and ±100 for the full control effect.

SMILES	Sfp inh	Tau fibril FP	G9a inh	Tau fluor counter	Tau ThT inhib	Coupling enz
Cc1ccc(NC(=O)C(OC(=O)c2ccc(NC(N)=O)cc2)c2ccccc2)cc1Cl (centres undefined)	15%	13µM*	22%[59 µM]	?	?	2
C=CC(C1=CC(=O)C=CC1=O)c1ccccc1 (centres undefined)	-34%	-14%	?	?	?	-18
CC1=C(C(=O)Nc2ccccc2C)C(c2cccnc2)n2nc(SCc3ccccc3)nc2N1 (centres undefined)	.	-3%	2%[59 µM]	0%	-2%	.
Cc1ccc(S(=O)(=O)/N=C2/NC(=O)/C(=C/c3ccccc3)S2)cc1	9%	16%	50µM*	11%	-6%	17
CCOc1ccc(C=C2SC(=O)N(CCN)C2=O)cc1	-9%	.	.	.	.	-2
CC(=O)Nc1cccc(NC(=O)Cc2cccs2)c1	2%	.	79µM*	.	.	0
COc1cccc(C(=O)N2CCN(C(=O)c3cccc4ccccc34)CC2)c1OC	15%	0%	-12%[59 µM]	-4%	-8%	1
COC(=O)[C@H](COC(C)(C)C)NC(=O)O[C@H]1C(=O)c2cc(OC)ccc2O[C@@H]1c1ccc(OC)c(Br)c1	19%	-2%	.	-15%	-8%	0
O=c1cc(CO)oc(C(Nc2ccccn2)c2ccsc2)c1O (centres undefined)	22µM*	6%	2µM*	-10%	?	-15
CC(C)NC(=S)NC(=O)c1ccc(Cl)cc1Cl	8%	0%	-4%[59 µM]	-13%	-5%	0
Cc1nc2ccccc2c(=O)n1/N=C/c1c(O)ccc2ccccc12	0%	16%	32µM*	?	?	-18
CN(C)CCNC(=S)Nc1ccc(-c2nc3ccccc3[nH]2)cc1	2%	5%	50µM*	-9%	8%	0
Cc1ccc(NC(=O)Cc2n[nH]c(=S)n2C)cc1	22%	?	?	-11%	-9%	0
CC(=O)Nc1ccc(-c2csc(Nc3ccccn3)n2)cc1	-27%	15%	.	?	.	-1
N#Cc1c(-c2c(Cl)cccc2Cl)noc1/C=C/Nc1ccc(C(=O)O)cc1	5%	7%	-37%	?	-21%	5
Cc1cc(C(=O)CSc2nnc(-c3ccco3)o2)c(C)n1-c1ccc2c(c1)OCCO2	-23%	5%	-9%[59 µM]	?	?	-17
CCn1cc([C@@H]2C[C@H]3CN(Cc4cccc(Cl)c4)C(=O)[C@]34CCCN24)cn1	-5%	0%	.	-2%	2%	1
O=C(Nc1ccc(Cl)c(Cl)c1)Nc1ccc(Br)cc1F	?	7.1µM*	30%[59 µM]	?	?	-3
COc1ccc(C(CNC(=O)Cc2ccc(-c3ccccc3)cc2)N(C)C)cc1 (centres undefined)	4%	.	6%	.	.	0
O=C(CN1CCN(c2ccccc2F)CC1)Nc1ccccc1F	5%	-3%	50µM*	-4%	-6%	4
Cc1ccc(-n2c(CNc3ccc(C)c(Cl)c3)n[nH]c2=S)cc1	6%	1%	50µM*	?	?	2
CCC(CC)c1nnc(NC(=O)c2cc(C(=O)OC)cc([N+](=O)[O-])c2)s1	45µM*	7%	8.9µM*	-17%	-5%	4
CCN(Cc1ccncc1)S(=O)(=O)c1ccc(C(C)=O)cc1	79µM*	15%	?	2%	-7%	-11
COc1cccc(NC(=O)CCN2CCN(c3ccccc3F)CC2)c1	11%	8%	10%[59 µM]	-11%	-17%	-3
NC1(C(=O)O)CC1	56µM*	-6%	7.1µM*!	-10%	-6%	-1
SMILES	Sfp inh	Tau fibril FP	G9a inh	Tau fluor counter	Tau ThT inhib	Coupling enz
CCc1cccc(C)c1NC(=S)NCC1CCN(c2ccc(OC)cc2)C1 (centres undefined)	-8%	-7%	10µM*	?	?	-6
Cc1csc(=O)n1CCC(=O)OCC(=O)Nc1ccc(F)c(F)c1F	.	.	-8%	.	.	.
CN(C)c1ccc(CNc2ncc(Br)cc2Br)cc1	-7%	4%	40µM*	?	?	1
Cc1cc(N2CCOCC2)ccc1/C=C\[N+](=O)[O-]	?	13%	6.3µM*	?	11µM*	2
CCC1CCCCN1C(=O)COC(=O)CSc1ccc(C(N)=O)cc1[N+](=O)[O-] (centres undefined)	.	.	3%[12.7 µM]	.	.	.
COc1ccc(NC(=O)C(NCC(C)C)c2ccccc2)cc1Cl (centres undefined)	50µM*	5%	50µM*	-9%	-3%	-6
Cn1c(=O)n(C)c2cc(/C=N/NC(N)=S)ccc21	32µM*	-8%	20µM*	-4%	-8%	-1
S=C(Nc1ccc(Nc2ccccc2)cc1)NC1CCCCCC1	?	9%	16µM*	10µM*[quencher]	-16%	0
O=c1ccc2cc(O)c(O)cc2o1	56µM*!	-8%	?	-15%	?	1
COc1ccc(C(CNC(=O)C(Cc2ccccc2)NC(N)=O)N(C)C)cc1 (centres undefined)	7%	.	40µM*	.	.	1
C=CCNC(=O)c1ccccc1NC(=O)c1ccccc1C	11%	12%	-11%[59 µM]	2%	-2%	-3
CCCCN=Cc1sc2ccc(OCC)cc2c1O	1%	-3%	?	-23%	?	0
CCCCn1c(SCC(=O)NCc2ccco2)nc2c(sc3ccccc32)c1=O	?	?	-14%	-20%	?	-1
COc1cccc2oc3cc(C#CC4(O)CCCCC4)ccc3c(=O)c12	0%	.	.	.	.	-1
N#CCCN(C(=O)COC(=O)c1ccc2c(=O)n3c(nc2c1)CCC3)c1ccc(F)cc1	5%	-10%	-23%	3%	10%	9
Cc1oc(-c2ccc(Cl)cc2)cc1C(=O)/C(C#N)=C/Nc1ccccc1	?	-6%	28µM*	-19%	-12%	1
Cc1ccc(S(=O)(=O)N2CCN(C(=O)CCN3C(=O)c4ccccc4C3=O)CC2)cc1C	-1%	-6%	79µM*	-3%	0%	0
CC(C)CC(CSc1ccc(Br)cc1)N1CCN(C)CCC1=O (centres undefined)	2%	.	.	.	.	1
C=CCn1c(SCC(=O)Nc2c(C)n(C)n(-c3ccccc3)c2=O)nc2scc(-c3ccccc3)c2c1=O	16%	1%	-49%[59 µM]	-3%	-6%	12
CCS(=O)(=O)Nc1cccc(C2=NN(S(=O)(=O)c3ccc(C)cc3)C(c3ccco3)C2)c1 (centres undefined)	50µM*	-6%	?	?	-15%	-4
CSCCC(NS(=O)(=O)c1ccc2c(c1)oc(=O)n2C)C(=O)Nc1ccc(Cl)cc1 (centres undefined)	.	-8%	0%[59 µM]	-9%	10%	.

High-throughput results: PubChem, National Center for Advancing Translational Sciences (NCATS)
